High-throughput results (PubChem BioAssay)
BAZ2B block – qHTS Assay for Inhibitors of BAZ2B; AID 504333, 2011; AlphaScreen BAZ2B-H3K14Ac peptide displacement; 360,000 tested, 4.4% active; Potency, µM (top dose mostly 114 µM), most hits filed as inhibitors; further: nearly all actives have a fitted effect of over 60% in size
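AlphaScreen luminescence quantifies BAZ2B engagement of H3K14Ac peptide; the protein and biotinylated peptide are both at 50 nM final, buffer PBS pH 7.4 with 0.01% Tween-20, all steps at room temperature.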
HP1b chromo inh – HTS for Inhibitors of HP1-beta Chromodomain Interactions with Methylated Histone Tails | AlphaScreen HP1-beta / biotin-H3K9me3 peptide binding | 390,000 tested, 0.56% active | AID 540317, 2011 | Potency, µM (titrated, usually from 114 µM), hits mostly inhibitors | Chromobox protein homolog 1 (Homo sapiens), P83916; further: nearly all actives have a fitted effect of over 70% in size
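HP1-beta protein (50 nM final) preincubated 30 min at room temperature with biotinylated H3(1-18)K9me3 peptide (50 nM) in PBS pH 7.4, 0.01% Tween-20, then compound added for 30 min. AlphaScreen streptavidin donor/nickel chelate acceptor beads (10 ug/mL final), 30 min dark, luminescence read.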
Six1-Eya2 blk – qHTS Assay for Inhibitors of the Six1/Eya2 Interaction; Homeobox protein SIX1 (Homo sapiens) + Protein phosphatase EYA2 (Homo sapiens), …; AlphaScreen GST-Six1/His-Eya2 binding, biochemical; active compounds read low; activity change, % (concentration not given with the values); 360,000 tested, 0.56% active; AID 651725, 2012; in the data active means activity change below about -65%; inconclusive means mostly about -30% to -63%
Target sequence (O00167 whole entry, looked up): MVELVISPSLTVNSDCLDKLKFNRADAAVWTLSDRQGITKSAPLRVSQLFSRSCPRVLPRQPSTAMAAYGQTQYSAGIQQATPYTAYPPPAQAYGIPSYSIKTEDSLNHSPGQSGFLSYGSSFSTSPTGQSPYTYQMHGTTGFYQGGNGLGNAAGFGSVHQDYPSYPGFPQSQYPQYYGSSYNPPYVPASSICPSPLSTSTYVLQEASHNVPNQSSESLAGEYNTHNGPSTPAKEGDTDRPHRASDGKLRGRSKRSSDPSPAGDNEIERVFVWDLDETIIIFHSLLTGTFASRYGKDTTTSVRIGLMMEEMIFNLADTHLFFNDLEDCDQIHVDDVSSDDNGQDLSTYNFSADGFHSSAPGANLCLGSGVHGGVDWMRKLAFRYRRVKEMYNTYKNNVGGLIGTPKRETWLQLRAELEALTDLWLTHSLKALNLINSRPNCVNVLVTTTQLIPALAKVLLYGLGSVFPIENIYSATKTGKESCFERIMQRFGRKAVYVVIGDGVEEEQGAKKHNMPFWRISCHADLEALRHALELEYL
Target sequence (Q15475 whole entry, looked up): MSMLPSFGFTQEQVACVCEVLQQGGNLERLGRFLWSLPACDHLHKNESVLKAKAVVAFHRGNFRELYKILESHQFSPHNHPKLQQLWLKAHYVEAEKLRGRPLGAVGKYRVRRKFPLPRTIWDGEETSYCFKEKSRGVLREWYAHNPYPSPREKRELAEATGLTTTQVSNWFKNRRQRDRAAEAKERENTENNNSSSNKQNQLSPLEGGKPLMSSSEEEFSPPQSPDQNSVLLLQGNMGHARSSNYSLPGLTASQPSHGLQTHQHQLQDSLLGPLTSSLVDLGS
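AlphaScreen luminescence read after one hour at 37 °C in darkness. Pin-transferred compounds met GST-Six1 and His-Eya2 protein (5X stock 250 nM/500 nM) plus glutathione donor and Ni-chelate acceptor beads (5X, 50 ug/mL).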
G9a block – qHTS Assay for Inhibitors of Histone Lysine Methyltransferase G9a. Histone-lysine N-methyltransferase EHMT2 (Homo sapiens), Q96KQ7. G9a H3K9 monomethylation, AlphaScreen, 2 h. Potency, µM (doses to about 102 µM), hits mostly inhibitors. 350,000 tested, 8.8% active. AID 504332, 2011; further: nearly all actives have a fitted effect of over 75% in size
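G9a (20 nM) preincubated 15 min RT with compounds, then 500 nM biotinylated H3K9 peptide and 20 uM SAM added; 2 h RT reaction. Monomethyl-H3K9 product detected by AlphaScreen with anti-H3K9me1 antibody, streptavidin donor and anti-rabbit IgG acceptor beads.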
JMJD2A Tudor inh – qHTS Assay for Inhibitors of JMJD2A-Tudor Domain; Lysine-specific demethylase 4A (Homo sapiens), O75164; AlphaScreen JMJD2A-Tudor / H3K4me3 peptide binding; Potency, µM (titrated, usually from 114 µM), hits mostly inhibitors; 390,000 tested, 4.4% active; AID 504339, 2011; further: nearly all actives have a fitted effect of over 50% in size
CtBP-E1A inh – qHTS Assay for Inhibitors of the CtBP/E1A Interaction | CtBP / adenovirus E1A interaction (AlphaScreen) | AlphaScreen GST-E1A/His-CtBP binding, 1536-well; active compounds read low | activity change, % (test concentration not listed) | 340,000 tested, 0.49% active | AID 651724, 2012; in the data active means activity change below about -65%; inconclusive means mostly about -30% to -63%
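Homogeneous bead-based format: GST-tagged E1A captured on glutathione donor beads, His-tagged CtBP on nickel acceptor beads; compounds precede bead addition by 2 h at 37 °C.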
A number is an active result; . = inactive; ? = inconclusive; / = not tested or not shown; ! = not active in a repeat; [ ] = another dose, or the depositor's remark. In the library only some 10% were active in any assay of this set; here they are far more common. Unless noted, the call rests on the fitted dose curve; in most records, active means well fitted inhibition curve with a large enough effect; inconclusive means small, poorly fitted or top-dose-only effect; inactive means no such curve, though single readings can be large or run the other way.

SMILES | BAZ2B block | HP1b chromo inh | Six1-Eya2 blk | G9a block | JMJD2A Tudor inh | CtBP-E1A inh
COc1ccc(OC)c(CCNC(=O)c2nc(-c3ccc(Cl)cc3)n3c2CCCCC3)c1 | 16µM | . | / | 14µM | 28µM | /
C[C@H](NC(=O)[C@@H]1Cc2ccccc2CN1)C(=O)NC1CCCCC1 | . | . | . | 79.4µM | . | .
Cn1cccc1CC(=O)N/N=C/c1ccco1 | ? | . | . | / | . | .
O=C(NCCc1ccc(Cl)cc1)C(=O)NCC(c1ccc2c(c1)OCO2)N1CCOCC1 (centres undefined) | . | . | / | . | . | /
CCOC(=O)[C@]12CCCC=C1N(Cc1ccco1)C(=O)[C@H](CC(=O)NCC1CCCCC1)C2 | / | / | . | / | / | .
Cc1ccc(NS(=O)(=O)c2ccc(Cl)cc2)cc1C | / | / | / | / | . | /
COC(=O)c1ccc(CC(=O)c2ccc(O)cc2O)o1 | 63µM | . | . | 22µM | . | .
Cc1ccc2c(ccc(=S)n2C)c1 | ? | . | . | 40µM | . | .
CC(=O)c1ccc(N2C(=O)C3C(C2=O)C(C(=O)c2ccc(Cl)cc2)N2CCCC32)cc1 (centres undefined) | ? | . | . | ? | .[11.4 µM] | .
CCS(=O)(=O)c1ncc(Cl)c(C(=O)Nc2c(C(=O)Nc3cccc(C)c3)oc3ccccc23)n1 | . | . | / | ? | . | /
COc1ccc(C2CC(=O)c3cc(-c4nc(-c5cccc([N+](=O)[O-])c5)cs4)c(=O)n(-c4ccc(OC)cc4)c3C2)cc1 (centres undefined) | . | . | / | . | . | /
CCOC(=O)c1c(NC(=O)c2cc(-c3ccc(Br)cc3)on2)sc(C)c1C | . | . | / | 2.8µM | . | /
CCOc1ccc(N)c(SSc2cc(OCC)ccc2N)c1 | 32µM | 18µM | ? | 0.56µM | 13µM | /
CCN(CCCNC(=O)c1ccc(N2CCCC2=O)cc1)c1cccc(C)c1 | . | . | . | 28µM | . | .
Cc1ccc(S(=O)(=O)N2CCN(c3nc(-c4cccs4)nc(C)c3C)CC2)cc1 | / | . | / | / | . | /
COc1cccc(N2CCN(Cc3cccnc3)CC2)c1 | 40µM | 56µM | . | 14µM | 3.2µM | .
CC(C)(C)NCCOCCOc1ccccc1-c1ccccc1 | 22µM | 22µM | . | 3.5µM | 1.8µM | .
Cc1ccc(Nc2cc(C)c(O)c(C)c2)cc1 | 7.1µM | 50µM | . | 25µM | 40µM | .
Cc1ccc(/C=N/n2c(C)nnc2C)cc1 | . | . | . | . | . | .
CC(=O)OCc1cnc(C)c2oc(=O)c(C(=O)Nc3cc(F)ccc3C)cc12 | . | . | / | . | . | /
CCOC(=O)C1CCN(Cc2cc(Cl)c3ccccc3c2O)CC1 | ? | . | . | 45µM | . | .
COCCn1nnnc1CN1CCN(C(=O)c2ccco2)CC1 | . | . | . | . | . | .
CN1CCN(CC(=O)N2c3ccccc3C(=O)Nc3cccnc32)CC1 | . | / | / | 29.9µM! | / | /
c1csc(CNc2nc3ccccc3n2CCN2CCOCC2)c1 | . | . | . | ? | . | .
COc1cccc(C2CC(c3ccc(C)cc3)=NN2C(=O)c2ccccc2F)c1OC (centres undefined) | . | . | . | . | . | /
SMILES | BAZ2B block | HP1b chromo inh | Six1-Eya2 blk | G9a block | JMJD2A Tudor inh | CtBP-E1A inh
CN(Cc1ccccc1)C(=S)Nc1ccc(OC(F)F)cc1 | . | . | . | . | . | .
Cc1ccc(S(=O)(=O)n2ccc3c(OCCOCCNCc4ccc(F)cc4)cccc32)cc1 | . | . | . | ? | . | .
CCCN1CCC(=O)N([C@H](CO)CC(C)C)CC1 | . | . | . | 32µM | . | .
CC1CC(C)(C)Nc2ccc(OC(=O)c3ccco3)cc21 (centres undefined) | ? | . | . | 44.7µM | ? | .
Cc1ccc(C)c(NC(=O)Cn2c(=O)n(Cc3nc(C)no3)c(=O)c3cc4c(cc32)OCO4)c1 | . | . | / | . | . | /
Cc1ccc(NC(=O)CC(N)=S)cc1 | . | . | . | / | 8.9µM | /
Cc1ccccc1CSc1nccn1-c1ccccc1 | 35.5µM | ? | . | / | ? | .
CCN(CC)CCNC(=O)CCCCn1c(=S)[nH]c2c([nH]c3ccc(OC)cc32)c1=O | ? | ? | . | 13µM | 4µM | .
CC1Nc2ccc(C(=O)NC3CCCCC3)cc2NC1=O (centres undefined) | . | . | . | 35µM | . | .
CC(C)NC(=O)C(=O)NC1CCCCCC1 | . | . | . | . | . | .
COc1ccc(CCC(=O)NCCCNC(=O)CCc2ccc(OC)cc2)cc1 | . | . | . | . | . | .
Cc1ccccc1OC(C)C(=O)Nc1ccc2c(c1)OCO2 (centres undefined) | . | . | . | . | . | .
O=C(NCC1CCCO1)c1onc(CSc2cccc3ccccc23)c1C(=O)O (centres undefined) | . | . | . | .[0.501 µM] | . | .
Oc1ccccc1C1=Nc2ncnn2C(c2ccccc2)C1 (centres undefined) | . | . | . | 18µM | . | .
CC(=O)Nc1ccc(S(=O)(=O)N2CCC3(CC2)OCCO3)cc1 | . | . | . | . | . | .
CCOc1ccc(N(CC)C(=O)CSc2n[nH]c(-c3ccccc3)n2)cc1 | . | . | / | . | . | /
Cc1cc(C(=O)CSc2nnnn2C)c(C)n1Cc1ccco1 | 71µM | . | . | ? | ? | .
O=C(CS(=O)(=O)Cc1ccccc1)c1ccccc1 | / | / | . | / | / | .
Cc1ccc(Cl)cc1NS(=O)(=O)c1ccc(N2CCCCS2(=O)=O)cc1 | . | . | / | . | . | /
O=[N+]([O-])c1cnc(Sc2ccncn2)c([N+](=O)[O-])c1 | / | / | ? | / | / | .
CN(C)C1NC(=O)c2cc(-c3ccccc3)sc2N1 (centres undefined) | 50µM | . | . | ? | ? | .
CN(C)CCN1C(=O)C(=O)/C(=C(/O)c2ccc(S(=O)(=O)N3CCOCC3)cc2)C1c1ccccc1 (centres undefined) | . | . | . | . | . | .
O=C(N/N=C/c1cccc([N+](=O)[O-])c1)c1ccc(CN2CCOCC2)cc1 | . | . | . | . | . | .
CCCCN(C)CC(O)Cn1cc(/C=C/C(=O)c2ccc(Br)cc2)c2ccccc21 (centres undefined) | ? | . | / | . | 71µM | /
